KCNQ2 inh: KCNQ2 (rat) channel inhibition; O88943; CHO-K1 KCNQ2, FluxOR thallium flux, 20 min; hits give low values; B-score at 10 µM; 310,000 tested, 1.1% active; AID 2156;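 active = fluorescence ratio B-score at most minus 3 library SDs, with starting brightness B-score within 2 library SDs, cut at about -5.5 in these data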
KCNQ2 enhance: enhances the rat KCNQ2 potassium channel. CHO-K1 KCNQ2, FluxOR thallium flux fluorescence; hits give high values. O88943. B-score at 10 µM. 310,000 tested, 0.54% active;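 active = fluorescence ratio B-score at least 3 SD of library B-scores, with initial fluorescence B-score within 3 of them, cut at about 5.3 in these data; same plate scores as AID 2156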;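 also: B-score of peak minus minimum over baseline fluorescence ratio after K+ and Tl+ stimulus; positive B-score means potentiation of KCNQ2 with more thallium influx and brighter signal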
KCNQ2 inh conf: confirmation of rat KCNQ2 potassium channel inhibitors. KCNQ2-expressing cells, thallium flux, inhibition; hits give low values. 1,000 tested, 57% active. shares compounds with KCNQ2 inh. activity change, negative = inhibition, % at 10 µM. AID 493025
KCNQ1 spec: KCNQ2 inhibitor that also affects human KCNQ1 channel; activity change, negative = inhibition, % at 10 µM; KCNQ1-expressing cells, FluxOR thallium flux fluorescence; hits give low values; AID 493026; shares compounds with KCNQ2 inh; 1,000 tested, 15% active;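 active = activity change at least 3 SD of negative controls below their mean in both duplicate wells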;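 also: CHO cells stably transfected with KCNQ1 and depolarized by potassium stimulus; peak minus minimum fluorescence over baseline after thallium addition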
Target sequence (P51787 whole entry, looked up): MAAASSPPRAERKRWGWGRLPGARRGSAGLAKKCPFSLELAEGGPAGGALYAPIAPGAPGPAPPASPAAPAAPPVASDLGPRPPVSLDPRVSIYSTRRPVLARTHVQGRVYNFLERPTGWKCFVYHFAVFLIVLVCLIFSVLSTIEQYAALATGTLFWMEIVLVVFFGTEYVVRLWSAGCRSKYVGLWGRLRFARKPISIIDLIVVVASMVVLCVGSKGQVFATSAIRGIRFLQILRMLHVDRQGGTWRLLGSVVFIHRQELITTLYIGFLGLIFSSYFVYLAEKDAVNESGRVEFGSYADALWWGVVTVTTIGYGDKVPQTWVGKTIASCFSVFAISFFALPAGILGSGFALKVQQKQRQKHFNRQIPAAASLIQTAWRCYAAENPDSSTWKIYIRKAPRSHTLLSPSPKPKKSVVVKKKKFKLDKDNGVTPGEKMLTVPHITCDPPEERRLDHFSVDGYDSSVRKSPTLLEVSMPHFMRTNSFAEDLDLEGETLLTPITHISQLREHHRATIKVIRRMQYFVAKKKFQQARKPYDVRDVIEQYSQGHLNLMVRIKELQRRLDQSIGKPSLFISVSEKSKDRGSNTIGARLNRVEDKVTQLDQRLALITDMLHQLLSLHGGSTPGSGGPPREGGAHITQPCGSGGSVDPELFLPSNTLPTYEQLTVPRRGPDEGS
CHO Tl ctr: counter-screen for KCNQ2 inhibitors: effect in parental CHO cells; AID 493029; shares compounds with KCNQ2 inh; thallium flux counter-screen; hits give low values; activity change, % at 10 µM; 1,000 tested, 14% active
KCNQ2 inh confirm: blocks rat KCNQ2 current in automated patch clamp; 550 tested, 49% active; KCNQ2-expressing cells; calls only at 10 µM; shares compounds with KCNQ2 inh
Large screens that a line does not name were inactive (follow-up assays come after a bar, where shown). Rows were chosen to be rich in hits. Some 1.6% of all compounds tested hit in one or more screens of this group. Unless noted, no rule for the calls is given here.

c1ccc(CSc2nnc(-c3ccco3)n2Cc2ccco2)cc1	none (no result: KCNQ2 enhance)
COc1ccc(Nc2ccccc2NC(=O)c2ccccc2Br)cc1	KCNQ2 inh -9.6 | KCNQ2 inh conf -22% | KCNQ1 spec inactive | CHO Tl ctr inactive | KCNQ2 inh confirm active
COC(=O)C(Cc1ccccc1)NCC(=O)Nc1cccc(Cl)c1C (stereo not given)	KCNQ2 inh -8.2 | KCNQ2 inh conf -36% | KCNQ1 spec inactive | CHO Tl ctr inactive | KCNQ2 inh confirm active
CCN(CC)CC(=O)Nc1sc(C)cc1C(=O)c1ccc(C)cc1	KCNQ2 inh -6.7 | KCNQ2 inh conf -23% | KCNQ1 spec inactive | CHO Tl ctr inactive | KCNQ2 inh confirm inactive
COc1ccc(N2CCN(S(=O)(=O)c3cc(C)ccc3OC)CC2)cc1	none (no result: KCNQ2 enhance)
COc1ccc(C(=O)Nc2ccccc2C(N)=O)cc1	none
Clc1ccc(COn2c(-c3ccccc3)nc3ccccc32)cc1	KCNQ2 inh -14 | KCNQ2 inh conf inactive | KCNQ1 spec inactive | CHO Tl ctr inactive
COc1ccc(-c2noc3c2-c2nc(-c4ccc(Cl)cc4)sc2CC3)cc1	none (no result: KCNQ2 enhance)
O=C(Nc1cccc(F)c1)C1CCCN(S(=O)(=O)c2cnc[nH]2)C1 (stereo not given)	none (no result: KCNQ2 enhance)
COc1ccc(C2CC(c3ccccc3)Nc3nc(NC(=O)c4ccco4)nn32)cc1 (stereo not given)	none
COc1cccc(OCC(O)CN(CCO)Cc2ccccc2)c1 (stereo not given)	none (no result: KCNQ2 enhance)
Cc1ccccc1NC1=C(C(=O)c2ccccc2)N(C)S(=O)(=O)c2ccccc21	KCNQ2 inh -8.11 | KCNQ2 inh conf -29.0% | KCNQ1 spec inactive | CHO Tl ctr inactive | KCNQ2 inh confirm active
COc1ccccc1OCC(=O)Nc1cc(Cl)ccc1Oc1ccccc1	KCNQ2 inh -10 | KCNQ2 inh conf -32% | KCNQ1 spec -35% | CHO Tl ctr -30% | KCNQ2 inh confirm active
O=C(CN(C(=O)CCC(=O)Nc1nccs1)C1CCCC1)NCc1ccc2c(c1)OCO2	none (no result: KCNQ2 enhance)
Cc1ccc(-c2cc(C(=O)N3CCC(C)CC3)c3ccccc3n2)cc1	KCNQ2 inh -8.3 | KCNQ2 inh conf -29% | KCNQ1 spec inactive | CHO Tl ctr inactive | KCNQ2 inh confirm inactive
COc1ccc(N(CC(=O)N2CCOCC2)S(C)(=O)=O)cc1	none (no result: KCNQ2 enhance)
Cc1cc(C)nc(NCC(O)CNc2ccccc2C)n1 (stereo not given)	none
CCCc1cc(=O)[nH]c(Nc2ccc(Cl)cc2)n1	none (no result: KCNQ2 enhance)
CC(C)(CC(=O)O)CC(=O)NCc1c(Cl)cccc1Oc1ccccc1	none (no result: KCNQ2 enhance)
COc1ccc(-c2oc3c4c(cc(OC)c3c(=O)c2CC=C(C)C)OC(C)(C)C=C4)c(OC)c1	KCNQ2 inh -9.01 | KCNQ2 inh conf inactive | KCNQ1 spec inactive | CHO Tl ctr inactive
COc1cc(C(=O)NCC(c2cccs2)N2CCOCC2)cc(OC)c1OC (stereo not given)	none
CCN(CCNC(=O)C1CCN(Cc2nc(-c3cccc(Cl)c3)oc2C)CC1)c1ccccc1	KCNQ2 inh -12 | KCNQ2 inh conf -26% | KCNQ1 spec inactive | CHO Tl ctr inactive | KCNQ2 inh confirm inactive
Cc1onc(-c2ccccc2)c1C(=O)Nc1nc(-c2ccccc2)cs1	KCNQ2 inh -7.2 | KCNQ2 inh conf inactive | KCNQ1 spec inactive | CHO Tl ctr inactive
O=C(CCN1CCN(c2ccccc2F)CC1)c1ccc(Br)cc1	KCNQ2 inh -8.5 | KCNQ2 inh conf inactive | KCNQ1 spec inactive | CHO Tl ctr inactive
CCOC(=O)Cn1c(COc2ccccc2OC)[n+](C)c2ccccc21	none
NC(=O)COC(=O)CSc1ccc2ccccc2c1	none
Cc1ncc([N+](=O)[O-])n1CC(=O)Nc1ccc(F)cc1	none
Cc1ccc(C(=O)Nc2ccc(F)cc2)cc1NC1=NC2CS(=O)(=O)CC2S1 (stereo not given)	none (no result: KCNQ2 enhance)
Cc1c(C#N)c(NC(=O)CCl)n(Cc2cccs2)c1C	none
CCCN1CCc2c(sc(NC(=O)CCS(=O)(=O)c3ccccc3)c2C(=O)OC)C1	none
O=C(O)/C=C/C(=O)N1CCN(C(c2ccccc2)c2ccccc2)CC1	none
Cc1ccc(C(CCN(Cc2ccccc2)C(=O)c2ccco2)c2ccco2)cc1 (stereo not given)	KCNQ2 inh -8.01 | KCNQ2 inh conf -27.0% | KCNQ1 spec inactive | CHO Tl ctr inactive | KCNQ2 inh confirm inactive
O=P(Cc1ccccc1)(c1ccccc1)c1ccccc1	none (no result: KCNQ2 enhance)
COC(=O)c1cc(-c2ccc3c(c2)OCO3)nc2ccccc12	none
Cc1ccc2c(c1)N(CCC(=O)NCCCN1CCCC1)C(=O)C(C)O2 (stereo not given)	none
CCOc1ccc(C(CC(=O)O)NC(=O)C(CC)c2ccccc2)cc1 (stereo not given)	none
O=C(NC(Cc1ccccc1)C(=O)O)c1ccccc1 (stereo not given)	none (no result: KCNQ2 enhance)
Cc1ccc2c(c1)oc(=O)n2CC(=O)c1ccccc1	none (no result: KCNQ2 enhance)
CN(CCOc1ccccc1)C(=O)C1CCC(=O)N(CCc2ccc(Cl)cc2)C1 (stereo not given)	KCNQ2 inh -7.8 | KCNQ2 inh conf inactive | KCNQ1 spec inactive | CHO Tl ctr inactive
COc1cc(-c2nc3cccc(C)n3c2NCC2CCCO2)ccc1O (stereo not given)	KCNQ2 inh -8.6 | KCNQ2 inh conf inactive | KCNQ1 spec inactive | CHO Tl ctr inactive
CCn1c(CC(=O)Nc2ccc(C)cc2)nnc1SCC(=O)N1CCOCC1	none
COc1ccc(C(=O)N(CCc2ccccc2)Cc2ccccc2)cc1S(=O)(=O)N1CCOCC1	none (no result: KCNQ2 enhance)
COc1cccc(C(=O)Nc2cccc(C(=O)NCC(C)C)c2)c1	KCNQ2 inh -6.69 | KCNQ2 inh conf inactive | KCNQ1 spec inactive | CHO Tl ctr inactive
CCC(C)c1ccc(NC(=S)N2CCN(C(=O)C3CCCO3)CC2)cc1 (stereo not given)	none
COc1ccccc1CNC(=O)C(CC(C)C)NC(=O)C1CCC(C)CC1 (stereo not given)	KCNQ2 inh -8.17 | KCNQ2 inh conf -28.0% | KCNQ1 spec inactive | CHO Tl ctr inactive | KCNQ2 inh confirm active
O=C(O)/C=C\C(=O)Nc1ccc(F)c(F)c1F	none (no result: KCNQ2 enhance)
COc1cc(/C=C2/C(=O)NN(c3ccc(C)c(Cl)c3)C2=O)cc([N+](=O)[O-])c1O	none (no result: KCNQ2 enhance)
COc1cccc(C(=O)C(C#N)=C(SC)SC)c1	none (no result: KCNQ2 enhance)
CCN(CC)C(=O)c1cc2c(=O)c3cc(F)ccc3oc2nc1C	KCNQ2 inh -9.6 | KCNQ2 inh conf -23% | KCNQ1 spec inactive | CHO Tl ctr inactive | KCNQ2 inh confirm active
CC(C)c1ccc(/C=N/NC(=O)c2nnn(-c3nonc3N)c2CN(C)C2CCCCC2)cc1	none
CN(C)S(=O)(=O)c1ccc(NC(=O)CN2C(=O)NC3(CCCC3)C2=O)cc1	none (no result: KCNQ2 enhance)
